This is a sample that favours compounds with a hit; in the whole collection about 11% have one here.
HTT ATP protect – protects HTT-Q103 PC12 cells, measured by ATP | 230,000 tested, 0.14% active | PC12 HTT-Q103 induced, cytoprotection, ATP luminescence, 40 h | Potency, µM (highest dose often 56.4 µM), for inactives: cytoprotection (ATP increase), hits mostly activators; active = well fitted curve in the direction sought with a large enough effect; inconclusive = small, poorly fitted or top-dose-only effect, or another doubt; inactive = no such curve, though single readings can be large; an effect the other way counts as inactive or inconclusive; also: potency is read from the fitted curve at half-maximal effect; % of control where 0% means no effect; nearly all actives have a fitted effect of over 45% in size
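Rat PC12, Q103 Htt exon1-GFP fusion, ecdysone promoter; tebufenozide inducer 100 nM final; compound titration; qHTS, 1500 cells/well; ATPlite luminescent read.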
ALDH1A1 block – inhibitors of human aldehyde dehydrogenase 1A1; Purified ALDH1A1, NADH fluorescence, propionaldehyde substrate; AID 1030; 220,000 tested, 7.3% active; Potency, µM (doses to about 75.3 µM), for the others: top-dose activity, negative = inhibition, usual class: inhibitors; P00352;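 also: potency is read from the fitted curve at half-maximal effect; plate controls were no enzyme wells and a reference inhibitor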
RGS12 GoLoco inh – blocks human Gai1 binding to RGS12 GoLoco peptide, red readout; P63096; Gai1:RGS12 GoLoco peptide FP, rhodamine, 10 min; Potency, µM (top dose mostly 61.6 µM), for the others: at the highest dose activity, negative = inhibition, actives largely listed as inhibitors; 230,000 tested, 0.44% active; active = well fitted inhibition curve with a large enough effect, not every such curve was filed as active; inactive = no such curve, though single readings can be large or run the other way; also: potency is read from the fitted curve at half-maximal effect; % is scaled to controls: 0 for no effect and ±100 for the full control effect; nearly all actives have a fitted effect of over 30% in size
Target sequence (P63096 whole entry, looked up): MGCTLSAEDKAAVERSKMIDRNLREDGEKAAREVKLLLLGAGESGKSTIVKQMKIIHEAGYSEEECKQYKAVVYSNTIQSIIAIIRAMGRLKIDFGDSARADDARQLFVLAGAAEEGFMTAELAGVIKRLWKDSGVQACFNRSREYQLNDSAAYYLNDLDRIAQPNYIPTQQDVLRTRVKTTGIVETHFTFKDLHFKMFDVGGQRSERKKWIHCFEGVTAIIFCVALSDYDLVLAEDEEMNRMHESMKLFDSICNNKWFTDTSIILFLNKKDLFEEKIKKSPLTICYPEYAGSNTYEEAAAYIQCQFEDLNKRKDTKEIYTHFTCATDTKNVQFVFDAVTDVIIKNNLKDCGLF
PNC inhibitor – inhibitors of perinucleolar compartment assembly. PC3M PTB-GFP, PNC prevalence imaging, 16 h; stronger effect = lower value. 140,000 tested, 3.1% active. AID 2417. activity change (PNC), negative = inhibition, % at 10 µM;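 active = readout at or below -70, meaning at least 70% loss of cells showing the perinucleolar compartment, a nuclear body marking cancer cells; inconclusive = readout between -30 and a set limit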;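 also: plate controls were DMSO wells for no effect and camptothecin positive control wells for full effect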
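Compounds are pinned in duplicate onto adhered PC3M cells stably expressing GFP-tagged PTB and incubated 16 h at 37 C. Cells are then fixed, nuclei stained with Hoechst, and PNC-positive cells counted.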
HPGD inh – blocks human HPGD enzyme activity. purified HPGD, NADH fluorescence kinetic, PGE2 substrate. Potency, µM, for inactives: at the top dose activity change, negative = inhibition, usual class: inhibitors. 150,000 tested, 4.3% active. P15428; also: potency is read from the fitted curve at half-maximal effect; % is scaled to controls: 0 for no effect and ±100 for the full control effect
Target sequence (P15428 whole entry, looked up): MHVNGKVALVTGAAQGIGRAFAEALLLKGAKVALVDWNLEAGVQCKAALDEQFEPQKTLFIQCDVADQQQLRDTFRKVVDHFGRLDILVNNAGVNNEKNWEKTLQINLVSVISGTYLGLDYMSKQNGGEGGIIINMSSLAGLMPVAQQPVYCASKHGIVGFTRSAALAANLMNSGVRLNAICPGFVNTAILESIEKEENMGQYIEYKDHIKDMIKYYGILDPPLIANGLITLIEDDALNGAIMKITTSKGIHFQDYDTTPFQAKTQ
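20 nM HPGD preincubated 15 min at room temperature with compound in 50 mM Tris-HCl pH 8, 0.01% Tween 20. Started with 1 mM NAD+ and 30 uM prostaglandin E2; NADH fluorescence (360/450 nm) read 5 times over 30-s intervals, last minus first.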
HTT aggregate – inhibitors of mutant huntingtin aggregate formation in PC12 cells; PC12 HttQ103-GFP aggregates, Acumen cytometry, 40 h; Potency, µM (top dose mostly 46.1 µM), without a hit: at the top dose activity change, negative = inhibition, hits mostly inhibitors; 220,000 tested, 1.1% active; AID 1688; active = well fitted curve in the direction sought with a large enough effect; inconclusive = small, poorly fitted or top-dose-only effect, or another doubt; inactive = no such curve, though single readings can be large; an effect the other way counts as inactive or inconclusive; also: potency is read from the fitted curve at half-maximal effect; % is scaled to controls: 0 for no effect and ±100 for the full control effect; nearly all actives have a fitted effect of over 60% in size
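Aggregates are detected as GFP objects 1–25 µm with signal 6 STDEV over background in lysates of induced PC12 cells. These carry Huntingtin exon 1 with 103 glutamines fused to GFP under an ecdysone promoter; compounds titrated.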
* marks the source's active call; other numbers are inactive results; ? = inconclusive; · = not tested or not shown; [ ] = remark or other dose. Unless noted, calls follow the shape of the dose curve; as a rule, active = well fitted inhibition curve with a large enough effect (not every such curve was filed as active); inconclusive = small, poorly fitted or top-dose-only effect, or another doubt; inactive = no such curve, though single readings can be large or run the other way.

SMILES | HTT ATP protect | ALDH1A1 block | RGS12 GoLoco inh | PNC inhibitor | HPGD inh | HTT aggregate
O=C(CN1CCCCC1)Nc1cccc(Oc2ccccc2)c1 | -16.7% | 6.7% | -22.0% | -105.7* | 28.2µM* | -6.1%
CC(C)[C@]1(Cl)CC[C@@H]2[C@]3(C)CCC[C@@](C)(C(=O)O)[C@H]3C[C@H](Cl)[C@@]2(Cl)[C@H]1Cl | -2.9%[10 µM] | 0.4%[13.5 µM] | 6.6%[14.2 µM] | · | -9.4% | ·
Oc1oc(-c2ccco2)nc1C=Nc1ccccc1 | -3.0%[10 µM] | 22.4µM* | -6.3% | 32.1 | -1.4% | 13.0%
CCCCCCCC1=CC2=CC(=O)C(C)(O)C(=O)C2=CN1CCCC (configuration not stated) | 8.3%[10 µM] | -2.3%[13.5 µM] | · | · | · | ·
Cc1nc2c(=O)n(-c3ccc(F)c(Cl)c3)nc(C)c2s1 | 6.4%[10 µM] | -0.7% | -1.5% | · | · | -7.2%[9.22 µM]
COc1ccc(N(C(=O)c2cccc([N+](=O)[O-])c2)S(=O)(=O)c2cccs2)cc1 | 15.4%[10 µM] | 25.1µM* | 1.7% | · | · | 5.0%
COC(=O)c1ccc(N/C(C)=C/C(=O)c2ccc(C)o2)cc1 | -6.7% | -2.3% | 6.1% | 25.7 | -15.9% | 3.98µM*
CCN=C(N)CSS(=O)(=O)O | 3.2%[10 µM] | -6.6%[13.5 µM] | 2.7%[14.2 µM] | · | -0.8% | ·
CCOC(=O)c1sc(NC(=O)CSc2nc(C)cc(C)c2C#N)c(C#N)c1C | 5.0% | ? | 9.4% | 79.5 | -28.7% | ?
CC1CCN(CC(=O)N2c3ccccc3Sc3cc4ccccc4cc32)CC1 | 10.0%[10 µM] | 1.9%[13.5 µM] | 7.5%[14.2 µM] | · | -4.9% | ·
OC1(C(O)(c2ccc(-c3ccccc3)cc2)c2ccc(-c3ccccc3)cc2)CCCCC1 | 10.2%[10 µM] | 6.9%[13.5 µM] | 2.6%[14.2 µM] | · | -0.5% | ·
O=[N+]([O-])c1ccc(/C=N/N/C(=N/c2ccccn2)c2ccccn2)cc1 | -27.7% | ? | 3.0% | -28.6 | 28.2µM* | ?
Cc1cccc(-c2n[nH]c(=S)n2Cc2ccccc2)c1 | -2.7%[10 µM] | ? | 8.9% | 53.1 | ? | 9.0%
CS(=O)(=O)Nc1nnc(SCC(=O)N(c2ccccc2)c2ccccc2)s1 | 15.5%[10 µM] | 31.6µM* | -6.6% | -27.8 | -16.9% | -9.6%
CCN(CC)S(=O)(=O)c1ccc(Cl)c(C(=O)NC)c1 | -11.8%[10 µM] | -5.5% | 7.4% | 3.7 | -6.2% | -10.6%
COc1ccc(C(=O)C(CCC(CNC(C)(C)C)C(=O)c2ccc(OC)cc2)CNC(C)(C)C)cc1 (configuration not stated) | · | 8.91µM* | -3.3% | -4.4 | -3.7% | 17.8µM*
C=C(C)COc1ccc(-c2[nH]ncc2Oc2ccccc2OC)c(O)c1 | -20.3% | -6.8% | 3.9% | ? | -14.3% | -8.2%
CCNc1ccc(C(=O)OCC(=O)NCCN2C(=O)CSC2=O)cc1[N+](=O)[O-] | ? | 3.55µM* | -11.0% | · | · | 5.4%
O=P(O)(O)O[C@@H]1[C@H](O)[C@H](O)[C@@H](OP(=O)(O)O)[C@H](OP(=O)(O)O)[C@H]1O | -27.6% | 2.3% | -14.2% | · | 0.1% | ·
c1ccc(CNc2ncnc3ccccc23)cc1 | 4.1%[10 µM] | -1.2% | 5.3% | 5.8 | -28.4% | 4.47µM*
Cc1ccccc1-n1c(C)nnc1SCC(=O)NNC(=O)c1ccccc1 | 38.6%[10 µM] | -16.4% | 1.1% | ? | -10.1% | 7.5%
O=S(=O)(Nc1ccc(-c2cn3ccsc3n2)cc1)c1ccc2c(c1)OCCO2 | -22.2%[10 µM] | -16.3% | 7.8% | -9.7 | ? | ?
COc1cc(O)c2c(c1)C(=O)c1cc(C)cc(O)c1C2=O | · | ? | -5.7% | · | ? | ·
Cc1cc(Cl)ccc1OCC(=O)n1cc(C(=O)c2cc(Cl)ccc2O)cn1 | 22.2% | ? | 61.6% | · | · | ?
O=C(NNC(=O)c1ccc2ccccc2c1O)c1ccccc1Cl | 10.7%[10 µM] | 6.4% | -8.8% | 28.6 | -13.7% | 31.6µM*
COc1cc(/C=C2\C(=N)N3N=CSC3=NC2=O)cc(Br)c1OC(=O)c1ccco1 | · | ? | 2.9% | · | · | 6.6%
O=C(Nc1sc2c(c1C(=O)O)CCCCC2)c1ccco1 | -118.8% | 25.1µM* | 0.4% | ? | 17.8µM* | -28.5%
COC(=O)CC1Sc2ccccc2NC1=O (configuration not stated) | -12.9%[10 µM] | -4.2% | 5.6% | -9.5 | -8.0% | ?
